# Reference: publication PMC5700166
# Residue numbers refer to the chain shown, from its start.
# Columns and labels:
# Assay in all cases: protein-binding microarray (PBM); PBM: ~300 nM protein, 6 mM HEPES pH 7.8, 80 mM KCl, 0.5 mM EDTA, 0.5 mM EGTA, 6% glycerol, 35 ng/ul poly-dIdC, 1% milk, 1 h, room temperature; Ap Aiptasia and Nv Nematostella (sea anemones) / Co Capsaspora / Aq Amphimedon (sponge) / Dm Drosophila / Hu human; RHD is the Rel homology domain; high values mean tight binding
# Settings in all cases: dsDNA, one strand shown
# GST-Ap-NF-kB RHD = biological target: T1, GST-Ap-NF-kB RHD (Exaiptasia pallida (Aiptasia), UniProt A0A913YAJ5 2-422)
# T1 sequence: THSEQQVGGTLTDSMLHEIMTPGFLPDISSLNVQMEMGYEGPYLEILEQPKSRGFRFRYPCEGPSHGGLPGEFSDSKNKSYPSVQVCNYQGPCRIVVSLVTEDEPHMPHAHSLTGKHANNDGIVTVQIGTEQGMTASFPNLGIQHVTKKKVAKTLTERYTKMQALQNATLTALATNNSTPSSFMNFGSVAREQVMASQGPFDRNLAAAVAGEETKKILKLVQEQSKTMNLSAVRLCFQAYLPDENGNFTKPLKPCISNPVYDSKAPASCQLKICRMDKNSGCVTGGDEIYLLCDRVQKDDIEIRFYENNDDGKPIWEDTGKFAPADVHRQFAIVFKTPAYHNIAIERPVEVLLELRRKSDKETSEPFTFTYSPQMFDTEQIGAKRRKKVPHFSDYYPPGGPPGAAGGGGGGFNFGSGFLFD
# [1] = biological target: T2, GST-Nv-NF-kB (Cys allele) (Nematostella vectensis, UniProt E5G601 2-411)
# T2 sequence: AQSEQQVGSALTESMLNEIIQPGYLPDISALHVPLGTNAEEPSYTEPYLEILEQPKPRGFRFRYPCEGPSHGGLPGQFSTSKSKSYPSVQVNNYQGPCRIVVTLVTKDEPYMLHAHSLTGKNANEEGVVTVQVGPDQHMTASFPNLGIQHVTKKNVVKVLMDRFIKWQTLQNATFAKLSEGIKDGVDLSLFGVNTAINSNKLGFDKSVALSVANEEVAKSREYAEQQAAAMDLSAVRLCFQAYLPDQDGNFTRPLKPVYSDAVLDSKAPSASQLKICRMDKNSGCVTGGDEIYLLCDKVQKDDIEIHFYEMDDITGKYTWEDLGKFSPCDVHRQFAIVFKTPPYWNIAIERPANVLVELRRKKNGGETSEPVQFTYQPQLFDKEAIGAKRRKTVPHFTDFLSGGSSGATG
# [2] = biological target: T3, GST-Nv-NF-kB (Ser allele) (Nematostella vectensis, UniProt A7UNT2 2-411)
# T3 sequence: T2 sequence with Q21R, C66S, S207N, E215Q, V217A, E225K, A268E, D399E
# GST-Co-NF-kB = biological target: T4, GST-Co-NF-kB (Capsaspora owczarzaki, UniProt F1ARL5 200-546)
# T4 sequence: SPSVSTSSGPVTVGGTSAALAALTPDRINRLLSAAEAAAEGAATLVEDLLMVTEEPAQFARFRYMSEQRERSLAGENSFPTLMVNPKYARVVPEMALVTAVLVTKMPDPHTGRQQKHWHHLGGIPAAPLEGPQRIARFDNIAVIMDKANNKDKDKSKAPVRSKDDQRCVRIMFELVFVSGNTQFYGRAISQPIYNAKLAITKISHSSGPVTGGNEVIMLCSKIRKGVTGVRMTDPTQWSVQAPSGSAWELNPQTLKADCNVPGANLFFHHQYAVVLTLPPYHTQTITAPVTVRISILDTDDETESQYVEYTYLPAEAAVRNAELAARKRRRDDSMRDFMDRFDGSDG
# GST-Dm-Relish = biological target: T5, GST-Dm-Relish (Drosophila melanogaster, UniProt Q94527 99-473)
# T5 sequence: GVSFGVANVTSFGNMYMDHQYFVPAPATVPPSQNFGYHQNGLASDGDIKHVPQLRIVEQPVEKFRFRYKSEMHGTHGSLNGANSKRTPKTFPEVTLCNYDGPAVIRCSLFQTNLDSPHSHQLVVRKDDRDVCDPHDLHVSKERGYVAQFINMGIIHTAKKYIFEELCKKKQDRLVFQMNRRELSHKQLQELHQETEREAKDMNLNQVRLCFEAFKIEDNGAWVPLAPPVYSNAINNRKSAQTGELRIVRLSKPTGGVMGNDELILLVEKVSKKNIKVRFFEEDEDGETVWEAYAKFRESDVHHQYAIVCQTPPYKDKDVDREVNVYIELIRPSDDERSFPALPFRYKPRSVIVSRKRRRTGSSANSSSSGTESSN
# GST-Aq-NF-kB = biological target: T6, GST-Aq-NF-kB (Amphimedon queenslandica, UniProt A9Y5G7 2-389)
# T6 sequence: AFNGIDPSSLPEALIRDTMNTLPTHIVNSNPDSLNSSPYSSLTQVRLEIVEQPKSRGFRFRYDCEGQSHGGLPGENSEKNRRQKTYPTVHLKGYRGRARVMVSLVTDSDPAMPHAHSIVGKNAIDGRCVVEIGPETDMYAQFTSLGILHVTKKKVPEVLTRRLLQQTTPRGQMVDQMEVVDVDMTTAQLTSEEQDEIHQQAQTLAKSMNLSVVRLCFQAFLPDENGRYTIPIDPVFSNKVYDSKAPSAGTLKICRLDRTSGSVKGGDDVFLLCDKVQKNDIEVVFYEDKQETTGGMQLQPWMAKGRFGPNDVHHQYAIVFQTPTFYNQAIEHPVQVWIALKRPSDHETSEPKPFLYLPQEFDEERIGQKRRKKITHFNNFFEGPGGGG
# GST-Hu-p50 = GST-Hu-p50 (Homo sapiens, UniProt P19838 7-356)
# GST-Hu-p50, sequence (P19838 7-356): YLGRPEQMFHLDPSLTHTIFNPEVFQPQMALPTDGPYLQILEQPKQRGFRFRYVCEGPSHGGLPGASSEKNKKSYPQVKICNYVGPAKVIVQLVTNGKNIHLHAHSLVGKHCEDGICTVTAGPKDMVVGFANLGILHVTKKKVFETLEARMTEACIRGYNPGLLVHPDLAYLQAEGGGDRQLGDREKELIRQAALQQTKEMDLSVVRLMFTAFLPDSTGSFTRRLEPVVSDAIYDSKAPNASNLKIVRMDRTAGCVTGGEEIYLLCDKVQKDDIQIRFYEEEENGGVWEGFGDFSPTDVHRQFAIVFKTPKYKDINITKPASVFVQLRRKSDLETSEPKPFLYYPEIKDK
Sequence,binding signal (GST-Ap-NF-kB RHD) [z-score],binding signal [1] [z-score],binding signal [2] [z-score],binding signal (GST-Co-NF-kB) [z-score],binding signal (GST-Dm-Relish) [z-score],binding signal (GST-Aq-NF-kB) [z-score],binding signal (GST-Hu-p50) [z-score]
CCGATTAACATCAAATTCCCAGGTGATGTTAATCGGGTCTTGATTCGCTTGACGCTGCTG,2.43,3.11,3.64,3.53,3.69,2.4,4.02
CCGATTAACATCAAGGGGGTTCCTGATGTTAATCGGGTCTTGATTCGCTTGACGCTGCTG,9.16,6.77,6.26,1.68,10.4,7.2,6.65
CCGATTAACATCAGGGGGGATAATGATGTTAATCGGGTCTTGATTCGCTTGACGCTGCTG,5.8,4.93,5.26,7.17,4.67,4.72,5.14
CCGATTAACATCACGTGATTCCCTGATGTTAATCGGGTCTTGATTCGCTTGACGCTGCTG,2.22,2.38,2.58,1.63,8.61,3.33,1.11
CCGATTAACATCAGGGGATTGTATGATGTTAATCGGGTCTTGATTCGCTTGACGCTGCTG,6.91,7.07,8.67,3.04,4.19,5.12,6.01
CCGATTAACATCAGGGTAAACCCTGATGTTAATCGGGTCTTGATTCGCTTGACGCTGCTG,3.1,4.05,2.62,2.45,5.92,6.52,2.7
CCGATTAACATCAGAGACTTCCCTGATGTTAATCGGGTCTTGATTCGCTTGACGCTGCTG,1.92,2.44,2.19,1.11,1.95,3.32,1.57
CCGATTAACATCAAACATTCCCCTGATGTTAATCGGGTCTTGATTCGCTTGACGCTGCTG,6.81,9.14,9.23,7.01,4.9,6.75,5.95
CCGATTAACATCAGGGGAAAGTATGATGTTAATCGGGTCTTGATTCGCTTGACGCTGCTG,6.56,7.79,9.37,7.64,2.88,5.82,5.75
CCGATTAACATCAATTTCCCACCTGATGTTAATCGGGTCTTGATTCGCTTGACGCTGCTG,2.39,3.38,3.89,2.84,1.17,2.26,2.74
CCGATTAACATCAACAAATCCCCTGATGTTAATCGGGTCTTGATTCGCTTGACGCTGCTG,7.43,7.95,10.9,4.14,6.61,5.53,7.22
CCGATTAACATCAAAGCCCCCCCTGATGTTAATCGGGTCTTGATTCGCTTGACGCTGCTG,5.97,4.23,4.62,4.66,6.01,5.12,4.63
CCGATTAACATCAAATCATTCCCTGATGTTAATCGGGTCTTGATTCGCTTGACGCTGCTG,1.6,3.39,3.1,3.4,1.31,4.36,1.78
CCGATTAACATCAGGGAACACCCTGATGTTAATCGGGTCTTGATTCGCTTGACGCTGCTG,5.03,4.73,1.87,2.35,8.18,7.15,3.05
CCGATTAACATCAGGGAAACACATGATGTTAATCGGGTCTTGATTCGCTTGACGCTGCTG,2.17,2.95,3.46,3.05,6.06,3.52,1.39
CCGATTAACATCAGGGGGAACGATGATGTTAATCGGGTCTTGATTCGCTTGACGCTGCTG,5.18,4.82,6.18,7.4,2.42,4.16,4.41
CCGATTAACATCAGGGGAGGGACTGATGTTAATCGGGTCTTGATTCGCTTGACGCTGCTG,4.36,4.69,4.55,2.92,3.83,5.21,3.82
CCGATTAACATCACGGGATTTGGTGATGTTAATCGGGTCTTGATTCGCTTGACGCTGCTG,1.89,1.93,1.12,1.17,1.79,1.61,2.36
CCGATTAACATCATTTGGGAAAATGATGTTAATCGGGTCTTGATTCGCTTGACGCTGCTG,1.08,3.26,4.46,2.04,1.08,1.67,2.23
CCGATTAACATCAAGTAACCCCCTGATGTTAATCGGGTCTTGATTCGCTTGACGCTGCTG,6.04,4.44,4.98,3.76,6.97,5.32,5.24
CCGATTAACATCAGGGAAACTAATGATGTTAATCGGGTCTTGATTCGCTTGACGCTGCTG,2.58,3.94,4.37,3.69,1.22,3.45,2.79
CCGATTAACATCAAAACACTCCCTGATGTTAATCGGGTCTTGATTCGCTTGACGCTGCTG,2.25,3.3,2.69,2.06,1.28,4.45,2.59
CCGATTAACATCACCTTTTCCCCTGATGTTAATCGGGTCTTGATTCGCTTGACGCTGCTG,6.24,6.89,8.88,8.71,2.77,4.69,5.94
CCGATTAACATCAAAATTTACCCTGATGTTAATCGGGTCTTGATTCGCTTGACGCTGCTG,3.17,5.04,6.15,4.27,4.47,5.23,4.09
